Screening data: PubChem, National Center for Advancing Translational Sciences (NCATS)
The list is not random: actives were taken first. Their share in the collection is about 12%.
Sm TGR inh = qHTS Assay for the Inhibitors of Schistosoma Mansoni Peroxiredoxins; purified TGR, DTNB reduction, TNB absorbance 405 nm; 360,000 compounds, 3% hits; Schistosoma mansoni thioredoxin glutathione reductase (TGR), Q962Y6; Potency, µM (highest dose often 114 µM), without a hit: top-dose activity change, negative = inhibition, actives largely listed as inhibitors; active means well fitted inhibition curve with a large enough effect; inconclusive means small, poorly fitted or top-dose-only effect; inactive means no such curve, though single readings can be large or run the other way; further: potency means the concentration at half of the fitted maximal effect; on the % scale 0 is the no-effect control and ±100 the full control effect; nearly all actives have a fitted effect of over 60% in size
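TGR 20 nM + NADPH 100 uM (dispensed conc.), cpd preinc 15 min RT; start with NADPH (500 uM addition) then DTNB (15 mM addition). Kinetic TNB absorbance, 405 nm filter. Four-parameter Hill fit across titration.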
Shiga toxin inh = A qHTS for Small Molecule Inhibitors of Shiga Toxin; Vero cells, Shiga toxin protein synthesis inhibition reporter; inhibition, % at 38.7 µM; 290,000 compounds, 9.2% hits; AID 2315, 2010; in the data active means inhibition mostly above about 28%, no sharp cut-off; inactive means mostly below about 43%; further: 0% is about no effect
Cycloheximide cs = Cycloheximide Counterscreen for Small Molecule Inhibitors of Shiga Toxin. 300,000 compounds, 12% hits. cell reporter, cycloheximide protein synthesis inhibition counterscreen. max response, %; in the data active means max response mostly above about 13%, no sharp cut-off; inactive means mostly below about 14%; further: read at 38.3 µM for the half of the compounds with a filed dose; 0% is about no effect
FMDV antiviral = High Throughput Screening for Foot and Mouth Disease Virus Antivirals; FMDV antiviral cell-based qHTS; Potency, µM (titrated, usually from 57.9 µM), for the others: top-dose activity change, negative = inhibition, most hits filed as inhibitors; 410,000 compounds, 1.2% hits; AID 1159524, 2015; calls by dose curve; tested in HEK293T cells; further: read-out not given here; potency means the concentration at half of the fitted maximal effect; on the % scale 0 is the no-effect control and ±100 the full control effect; nearly all actives have a fitted effect of over 45% in size
Starred values were filed as active, the others as inactive; ? = inconclusive; . = not tested or not shown; + = active, no number.

SMILES | Sm TGR inh | Shiga toxin inh | Cycloheximide cs | FMDV antiviral
Oc1ccccc1-c1csc(-c2ccccc2)n1 | -5.3% | 158.5* | 75.0* | 25.9%
Cc1ccc(Cc2cc(-c3ccc(C)cc3)n[nH]c2=O)cc1 | 14.1% | 51.6* | 39.7* | 10.2%
CSc1ccccc1OCc1cc(C(=O)NCCc2nc(C)cc(C)n2)no1 | -0.9% | 43.0* | 24.0* | 0.0%
O=S(=O)(Nc1cccc(-c2ccc(N3CCCCCC3)nn2)c1)c1ccccc1F | -10.0% | 110.2* | 31.8* | 60.4%
O=S(=O)(Nc1cccc(-c2ccc(N3CCCCCC3)nn2)c1)c1ccccc1Cl | 2.6% | 57.7* | 33.6* | 7.1%
O=C(c1ccccc1)N1CCc2cc(CNS(=O)(=O)c3ccc(Cl)s3)ccc21 | 8.2% | . | . | -15.3%
COc1ccc(-c2c3c([nH]c(=S)c2C#N)CCC3)cc1 | 44.7µM* | -3.4 | -4.0 | 7.0%
COc1ccc(/C(O)=C2/C(=O)C(=O)N(Cc3cccnc3)C2c2ccccn2)cc1 (stereo not given) | 10.9% | 61.1* | 23.7* | 9.4%
COc1cccc(/C=N/NC(=S)NC2CC3CC2C2C=CCC32)c1O (stereo not given) | -1.6% | 86.8* | 34.9* | 36.6%
CN(C)S(=O)(=O)c1ccc(-c2csc(-c3cccnc3)n2)cc1 | -7.8% | 20.6 | 19.4 | 0.1%
O=c1c(-c2ccc(Cl)cc2)c(C(F)(F)F)oc2c(CN3CCCCC3)c(O)ccc12 | 15.7% | . | . | -15.1%
NC(=S)N/N=C/c1ccccc1O | 15.3% | -1.1 | 1.1 | -10.1%
O=C1CSC(c2cn(-c3ccccc3)nc2-c2ccccc2)N1Cc1ccco1 (stereo not given) | ? | 35.4 | 19.3* | ?
O=c1[nH]c2ccccc2nc1/C=C/c1ccc(O)cc1 | 4.0% | 69.7* | 41.9* | -1.4%
Cc1cc(C)nc(SCc2cccc(C(=O)O)c2)n1 | 6.7% | 19.3 | -3.0 | .
CN(CCc1ccccc1)C(=O)c1cc(COc2ccc(F)cc2Cl)on1 | -8.8% | 74.5* | 43.3* | 9.2%
CC(=O)c1ccc(N=Nc2ccc(C)cc2)cc1 | -6.4% | 40.7* | 22.0* | ?
CCC/C(=N/NC(=O)c1csc(C)c1C)c1ccc(Cl)s1 | -11.0% | 91.9* | 36.4 | 12.7%
Cc1nnc(-c2ccccc2)c(=O)n1/N=C/c1c(O)ccc2ccccc12 | -0.6% | -8.2 | -6.0 | -5.1%
CCOC(=O)c1c(NC(=O)/C=C/c2ccc(C)o2)sc(C)c1C | 0.0% | -9.3 | -4.0 | .
COc1ccc(CNC(=O)C2CCCCN2S(=O)(=O)c2ccc(F)cc2)cc1 (stereo not given) | -3.6% | . | . | -6.5%
Cn1c(CN2CCCC2)nc2cc(NC(=O)c3cccs3)ccc21 | -0.1% | 64.5* | 34.9* | 29.2%
CCc1ccccc1NC(=O)C(=O)c1cc(C)n(-c2ccccc2F)c1C | -1.6% | . | . | 14.8%
C/C(N)=C(/C#N)C(=O)CSc1nc2cc(Cl)ccc2s1 | -9.3% | + | 23.9* | -26.8%
CC1CC(CC(=O)Nc2nc(-c3ccccc3)cs2)C(=O)O1 (stereo not given) | 10.3% | 12.9 | 2.5 | 22.5%
SMILES | Sm TGR inh | Shiga toxin inh | Cycloheximide cs | FMDV antiviral
COc1c(C)cc(C(=O)C2CCCN(C3CCOCC3)C2)cc1C (stereo not given) | 12.6µM* | -1.6 | 2.3 | -3.3%
Cc1ccc(C)c(NC(=O)CCc2nc3cccnc3n2Cc2cccs2)c1 | -3.1% | . | . | 0.0%
CCOc1ccc(Nc2c3ccccc3nc3ccccc23)cc1 | 4.4% | 35.5* | 16.8 | ?
COCCn1c(-c2cccs2)nc2nc3ccccc3nc21 | -4.1% | 19.7 | 12.8* | 27.0%
Cn1c(CN2CCCC2)nc2cc(NC(=O)c3ccc(Cl)cc3)ccc21 | 1.8% | 42.4* | 35.4* | 0.0%
Cc1cccc(-c2noc(CCc3ccccc3)n2)c1 | 3.9% | 80.6* | 39.6* | 55.1%
CCOP(=O)(OCC)C(Nc1ccccc1)c1cc(OC)ccc1OC (stereo not given) | 7.2% | -1.6 | -2.7 | -12.4%
CC(C)CN(CCCNC(=O)c1cn(C)c2ccc(S(=O)(=O)N(C)C3CCCCC3)cc2c1=O)CC(C)C | 8.0% | . | . | -3.7%
Cc1ccccc1N=C1SC(CC(=O)Nc2ccc3ccccc3c2)C(=O)N1Cc1ccccn1 (stereo not given) | 2.6% | 48.0 | 29.2* | ?
O=C(Nc1ccc2c(c1)C(=O)N(CC1CCCO1)C2=O)c1cccc(Br)c1 (stereo not given) | -11.2% | 115.0* | 25.5* | -6.8%
CN(C)c1ccc(C(CNC(=O)c2ccccc2Cl)N2CCCC2)cc1 (stereo not given) | -5.2% | . | . | -2.9%
COc1ccc(-c2nnc(SCC(=O)c3ccc(C)o3)o2)cc1 | 0.8% | 33.3 | 12.6* | -8.8%
Cc1csc(N(C(=O)c2cccc(S(=O)(=O)N(C)C)c2)c2ccccc2)n1 | -11.8% | 6.4 | 3.2 | 8.91µM*
COc1cccc2cc(C(=O)NCc3ccco3)c(=O)oc12 | -2.4% | 73.8* | 34.3* | 21.8%
CCOC(=O)c1sc(NC(=O)c2c(-c3ccccc3)c(-c3ccccc3)nn(C)c2=O)nc1C | -2.2% | . | . | -15.5%
CC(C)CC(=O)NCC1(N(C)C)CCCCC1 | -4.7% | . | . | -28.6%
CSc1ccc(/C=C/c2cc(=O)c3ccccc3[nH]2)cc1 | -1.3% | 74.0* | 15.4* | -28.1%
COc1ccc(OC(=O)CSc2nnc(-c3ccc(F)cc3)o2)cc1 | 2.7% | . | . | -14.4%
CCCc1nc2ccc([N+](=O)[O-])cc2[nH]1 | . | -7.3 | 10.8 | -5.8%
CCCCCc1ccc(OCCC[n+]2ccccc2)c(CCCCC)c1 | 4.0% | -12.1 | -2.5 | 17.8µM*
COc1ccc(CCNC(=O)C(=O)NCCC2CCCCN2S(=O)(=O)c2ccccc2)cc1 (stereo not given) | 2.3% | . | . | ?
COc1ccccc1C(=O)Nc1ccc(Br)c2cccnc12 | -2.7% | 8.9 | -1.9 | 39.6%
COc1cc(-c2noc(-c3ccc(NCc4cccnc4)c([N+](=O)[O-])c3)n2)cc(OC)c1OC | 0.6% | . | . | ?
CC[N+]1(C)[C@@H]2CC[C@H]1CC(OC(=O)[C@H]1CCC(C(=O)OC3C[C@H]4CC[C@@H](C3)[N+]4(C)CC)(c3ccccc3)c3ccccc31)C2 (stereo not given in full) | 50.1µM* | . | . | -24.5%
CCc1cccc(C)c1Nc1c(-c2ccc(SC)cc2)nc2sccn12 | -4.0% | . | . | 10.3%
SMILES | Sm TGR inh | Shiga toxin inh | Cycloheximide cs | FMDV antiviral
O=[N+]([O-])c1ccc2nc(-c3ccccc3)[nH]c2c1 | -0.3% | 24.7 | 41.5* | -14.9%
CCOP(=O)(OCC)C(Nc1cccc([N+](=O)[O-])c1)c1ccc(OC)cc1 (stereo not given) | 2.2% | 6.4 | 0.9 | -17.4%
COc1ccc(C(=O)Nc2nc3ccccc3[nH]2)cc1 | -2.1% | -10.0 | -8.1 | -83.6%
COc1ccc(CNCc2c(C(=O)O)n(Cc3ccc(F)cc3)c3cc(C)ccc23)cc1OC | 7.8% | . | . | -1.2%
C/C=C/c1ccc(OCC(=O)OCC)c(OC)c1 | . | 37.0 | 13.6* | -10.9%
CN(C)c1cccc(C(=O)Nc2nc3ccccc3[nH]2)c1 | -5.1% | 44.0 | 15.0* | -51.2%
